“And” between values parts separate entries of the source, which are not always exact repeats. Identical values can stand only once. Records with an inconclusive call do not appear. Some compounds were tested as several samples or in several runs, with calls that do not always agree. The source made the active and inactive calls. Calls come from the whole dose curve; as a rule, active = well fitted curve in the direction sought with a large enough effect in the repeat runs; inconclusive = weak or mixed curves; inactive = no such curve, though single readings can be large; an effect the other way counts as inactive or inconclusive.
% is set by controls: 0 for no effect and ±100 for the full control effect.

The nature of one assay: qHTS RealTime-Glo MT Cell Viability Assay in HEK293 cells - 0 hour (AID 1224880). Note: top concentration of the series differs between compounds; nearly all actives have a fitted effect of over 45% in size. The following applies: RealTime-Glo luminescence; series mostly up to 76.8 µM; activity change, negative = cytotoxicity: at the top concentration. In outline: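 600 HEK293 cells per well, dispensed already mixed with RealTime-Glo MT reagents. Compound dosing came 5 h later. The same wells were read for luminescence at 0, 8, 16, 24, 32 and 40 h of exposure at 37 C.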
(In general: qHTS replaces the single test concentration by a dilution series.)
For the compound `NC(CSCC(=O)O)C(=O)O` (configuration not stated), the “activity change, negative = cytotoxicity” value is 4.32% [at 35.3 µM] (inactive).
As for `O=C(O)CNC(=O)c1ccc([N+](=O)[O-])cc1`, the “activity change, negative = cytotoxicity” value is 1.74% (inactive).
In the case of `N=C(N)c1ccc(OCCCOc2ccc(C(=N)N)cc2)cc1`, the “activity change, negative = cytotoxicity” value is 0.367% [at 35.3 µM] (inactive).
On the same count and under the same terms, the same measure for `CCCCCCCCCCCCCCCCC`: -1.37% (inactive); for `CN(C)CCCNCCCN(C)C`: 0.939% (inactive); for `COc1ccc2c(c1)c(CC(=O)OCC(=O)O)c(C)n2C(=O)c1ccc(Cl)cc1`: -21.5% [at 35.3 µM] (inactive).
Still for that read-out and setting: the same measure for `CCCCOCCOCCOCCCC`: 6.54% (inactive); for `COC(C)(C)CCCC(C)CC=O` (configuration not stated): -9.49% (inactive).
Still for that read-out and setting: the same measure for `CCCN1CCCC[C@H]1C(=O)Nc1c(C)cccc1C`: 12% [at 35.3 µM] (inactive); for `O=C(O)CCCl`: -0.624% (inactive).
As for `COc1nc(N)nc2c1ncn2[C@@H]1O[C@H](CO)[C@@H](O)[C@@H]1O`, the “activity change, negative = cytotoxicity” value was -2.42% [at 35.3 µM] (inactive).
Regarding `C1OCOCO1`, the “activity change, negative = cytotoxicity” value is -2.22% (inactive).
Consider `Cc1cc2c(cc1S(N)(=O)=O)S(=O)(=O)CCC2`, for which the “activity change, negative = cytotoxicity” value is 2.01% [at 35.3 µM] (inactive).
Consider `O=c1n(CCO)c(=O)n(CCO)c(=O)n1CCO`, for which the Potency result is “inactive”.
Consider `CCCCCCCCCCCCN(CCCCCCCCCCCC)CCCCCCCCCCCC`, for which the “activity change, negative = cytotoxicity” value was -0.405% (inactive).
With `CCS(=O)(=O)c1ccc(OC)c(C(=O)OC)c1`, the “activity change, negative = cytotoxicity” value was 0.312% [at 35.3 µM] (inactive).
For the compound `N=C(N)c1ccccc1`, the “activity change, negative = cytotoxicity” value is -4.55% (inactive).
Still for that read-out and setting: the same measure for `CN1C(=O)N(C)C(O)C1O` (configuration not stated): 1.27% (inactive); for `CC(C)NC(=O)NC(C)C`: -5.4% (inactive); for `Brc1c(NC2=NCCN2)ccc2nccnc12`: -8.52% [at 35.3 µM] (inactive).
Still for that read-out and setting: then `CN(C(=O)c1c(O)c2ccccc2n(C)c1=O)c1ccccc1`, with -0.0747% [at 35.3 µM] (inactive); and `CC(C)NCCCC1(C(N)=O)c2ccccc2-c2ccccc21`, with -1.89% [at 35.3 µM] (inactive); and `C=C(C)C(=O)OCCCCCCCC(C)C`, with -1.53% (inactive).
Still for that read-out and setting: then `CC(NC(CCc1ccccc1)C(=O)O)C(=O)N1C(=O)N(C)CC1C(=O)O` (configuration not stated), with 10.1% [at 35.3 µM] (inactive); and `CCOC(=O)[C@H](CCc1ccccc1)N[C@@H](C)C(=O)N1[C@H](C(=O)O)C[C@@H]2CCC[C@@H]21`, with 9.38% [at 35.3 µM] (inactive).
With `O=Cc1cccc([N+](=O)[O-])c1`, the “activity change, negative = cytotoxicity” value is 1.01% (inactive).
With `CC/C=C\CC/C=C/C(OCC)OCC`, the “activity change, negative = cytotoxicity” value was -4.25% (inactive).
Turning to `CCCCCSCCCCC`, the “activity change, negative = cytotoxicity” value is 0.28% (inactive).
Same read-out and setting: the same measure for `CCOC(=O)CC(C)=O`: 8.09% (inactive).
Same read-out and setting: the same measure for `Cn1cc(S(C)=O)c(=O)c2ccc(F)cc21` (configuration not stated): -2.77% [at 35.3 µM] (inactive); for `CC(C)CCCC(C)N` (configuration not stated): -0.708% [at 35.3 µM] (inactive); for `COC(=O)c1ccc(C)cc1C1=NC(C)(C(C)C)C(=O)N1` (configuration not stated): 13.6% (inactive).
The same measure, in the same setting: then `CC(C)(O)C(=O)c1ccccc1`, with 6.19% (inactive); and `N#Cc1ccc(C2CCCc3cncn32)cc1` (configuration not stated), with 4.2% [at 35.3 µM] (inactive); and `C[C@@H]1CCN(C(=O)[C@H](CCCN=C(N)N)NS(=O)(=O)c2cccc3c2NC[C@H](C)C3)[C@@H](C(=O)O)C1`, with 0.2% [at 35.3 µM] (inactive).

A further assay in a line: A CellTox Green Cytotoxicity Assay to monitor cytotoxicity in HEK293 cells - 32 hour (AID 1224881). Note: nearly all actives have a fitted effect of over 40% in size. Note: potency is the fitted concentration of half-maximal effect. The note with it: CellTox Green fluorescence; series mostly up to 35.3 µM; cytotoxicity increase: at the top concentration. In outline:
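Dead-cell fluorescence measured kinetically: asymmetric cyanine dye, HEK293, 600 cells/well, 5 h settle, 23 nL cpd/DMSO, 37 C, reads 0–40 h every 8 h.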
As for `NC(CSCC(=O)O)C(=O)O` (configuration not stated), the “cytotoxicity increase” value is -6.89% (inactive).
Turning to `O=C(O)CNC(=O)c1ccc([N+](=O)[O-])cc1`, the “cytotoxicity increase” value was 3.14% [at 76.8 µM] (inactive).
With `N=C(N)c1ccc(OCCCOc2ccc(C(=N)N)cc2)cc1`, the “cytotoxicity increase” value is -2.47% (inactive).
Same read-out and setting: the same measure for `CCCCCCCCCCCCCCCCC`: -5.5% [at 76.8 µM] (inactive); for `CN(C)CCCNCCCN(C)C`: -9.34% [at 76.8 µM] (inactive).
Still for that read-out and setting: the same measure for `COc1ccc2c(c1)c(CC(=O)OCC(=O)O)c(C)n2C(=O)c1ccc(Cl)cc1`: -6.84% (inactive); for `CCCCOCCOCCOCCCC`: -5.07% [at 76.8 µM] (inactive); for `COC(C)(C)CCCC(C)CC=O` (configuration not stated): -1.16% [at 76.8 µM] (inactive).
The same measure, in the same setting: then `CCCN1CCCC[C@H]1C(=O)Nc1c(C)cccc1C`, with -3.88% (inactive).
In the case of `O=C(O)CCCl`, the “cytotoxicity increase” value was -7.98% [at 76.8 µM] (inactive).
The same measure, in the same setting: then `COc1nc(N)nc2c1ncn2[C@@H]1O[C@H](CO)[C@@H](O)[C@@H]1O`, with -16.3% (inactive); and `C1OCOCO1`, with -0.375% [at 76.8 µM] (inactive).
Same read-out and setting: then `Cc1cc2c(cc1S(N)(=O)=O)S(=O)(=O)CCC2`, with 0.206% (inactive).
`O=c1n(CCO)c(=O)n(CCO)c(=O)n1CCO`: the Potency entry is “inactive and 38.9 µM (active)”.
As for `CCCCCCCCCCCCN(CCCCCCCCCCCC)CCCCCCCCCCCC`, the “cytotoxicity increase” value is -17.2% [at 76.8 µM] (inactive).
On the same count and under the same terms, the same measure for `CCS(=O)(=O)c1ccc(OC)c(C(=O)OC)c1`: -4.6% (inactive); for `N=C(N)c1ccccc1`: 3.61% [at 76.8 µM] (inactive).

The record behind these values is PubChem BioAssay (Tox21).
